Where “and” joins values, the source holds several entries; their conditions need not be identical. Identical values can stand only once. The campaign covered roughly 5,500 compounds. About 2,000 (36%) were called active. Another 18% or so got no clear call; they are omitted. Rule as the data show it: active = normalized growth mostly below about 0.91 (no sharp cut-off); inconclusive = no clear call, values can overlap the other calls; inactive = mostly above about 0.92. This is one part of the list.
Assay: chemical genetic growth profiling, strain panel (AID 1159580);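 also: tested at 20 µM; growth read once vehicle control cultures reached saturation at 30 °C; 1 = growth at the plate median or of vehicle wells; lower values mean less growth of the strain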
Settings: S. cerevisiae deletion strains, growth OD

Measured: normalized growth

Cc1cc(O)c(C=O)c(O)c1C(=O)O
inactive: locus YAL021C, strain ccr4, stronger effect = lower value 0.991 | locus YAL026C, strain drs2, stronger effect = lower value 1.01 | locus YAL030W, strain snc1, stronger effect = lower value 0.997 | locus YBL061C, strain skt5, stronger effect = lower value 1.01 | locus YBR009C, strain hhf1, stronger effect = lower value 1.02 | locus YBR021W, strain FUR4, stronger effect = lower value 1.05 | locus YBR023C, strain chs3, stronger effect = lower value 1.01 | locus YBR171W, strain sec66, stronger effect = lower value 1 | locus YBR229C, strain ROT2, stronger effect = lower value 0.999 | locus YBR231C, strain swc5, stronger effect = lower value 0.99 | locus YBR279W, strain paf1, stronger effect = lower value 0.997 | locus YCL011C, strain gbp2, stronger effect = lower value 1.01 | locus YCL016C, strain dcc1, stronger effect = lower value 1.01 | locus YCL029C, strain bik1, stronger effect = lower value 1.02 | locus YCL061C, strain MRC1, stronger effect = lower value 1.01 | locus YCL069W, strain vba3, stronger effect = lower value 1 | locus YCR088W, strain abp1, stronger effect = lower value 1.01 | locus YDL005C, strain med2, stronger effect = lower value 1.01 | locus YDL035C, strain GPR1, stronger effect = lower value 1.03 | locus YDL040C, strain nat1, stronger effect = lower value 1.01 | locus YDL074C, strain BRE1, stronger effect = lower value 1.06 | locus YDL101C, strain DUN1, stronger effect = lower value 1.03 | locus YDL185W, strain tfp1, stronger effect = lower value 0.987 | locus YDL192W, strain arf1, stronger effect = lower value 1.03 | locus YDR001C, strain nth1, stronger effect = lower value 0.999 | locus YDR069C, strain doa4, stronger effect = lower value 0.977 | locus YDR101C, strain arx1, stronger effect = lower value 1.04 | locus YDR137W, strain rgp1, stronger effect = lower value 1.01 | locus YDR150W, strain NUM1, stronger effect = lower value 0.983 | locus YDR159W, strain sac3, stronger effect = lower value 1.01 | locus YDR162C, strain NBP2, stronger effect = lower value 1.02 | locus YDR195W, strain ref2 0.99 | locus YDR297W, strain sur2, stronger effect = lower value 0.997 | locus YDR318W, strain mcm21, stronger effect = lower value 1 | locus YDR334W, strain swr1, stronger effect = lower value 0.987 | locus YDR335W, strain msn5, stronger effect = lower value 0.991 | locus YDR388W, stronger effect = lower value 0.997 | locus YDR392W, strain spt3, stronger effect = lower value 0.962 | locus YDR502C, strain sam2, stronger effect = lower value 1.03 | locus YEL003W, strain gim4, stronger effect = lower value 0.995 | locus YEL037C, strain rad23, stronger effect = lower value 0.993 | locus YEL061C, strain CIN8 (second series), stronger effect = lower value 0.999 | locus YEL061C, strain CIN8, stronger effect = lower value 1.01 | locus YER015W, strain faa2, stronger effect = lower value 1 | locus YER016W, strain bim1, stronger effect = lower value 1 | locus YER110C, stronger effect = lower value 1.01 | locus YER111C, strain swi4, stronger effect = lower value 1 | locus YER155C, strain BEM2 (second series), stronger effect = lower value 1 | locus YER155C, strain BEM2, stronger effect = lower value 1.01 | locus YER167W, strain BCK2, stronger effect = lower value 1.03 | locus YFR010W, strain ubp6, stronger effect = lower value 0.999 | locus YGL078C, strain dbp3, stronger effect = lower value 1.01 | locus YGL086W, strain mad1, stronger effect = lower value 1.03 | locus YGL167C, strain pmr1, stronger effect = lower value 0.989 | locus YGL173C, strain kem1, stronger effect = lower value 1.01 | locus YGL227W, strain vid30, stronger effect = lower value 0.999 | locus YGL240W, strain doc1, stronger effect = lower value 0.929 | locus YGL248W, strain PDE1, stronger effect = lower value 1.03 | locus YGL253W, strain hxk2, stronger effect = lower value 1 | locus YGR078C, strain PAC10, stronger effect = lower value 1.06 | locus YGR135W, strain pre9, stronger effect = lower value 1.02 | locus YGR252W, strain gcn5, stronger effect = lower value 1 | locus YHR013C, strain ard1, stronger effect = lower value 1.01 | locus YHR027C, strain rpn1, stronger effect = lower value 0.992 | locus YHR030C, strain SLT2, stronger effect = lower value 1 and 1.02 | locus YHR079C, strain IRE1 (second series), stronger effect = lower value 1.01 | locus YHR079C, strain IRE1, stronger effect = lower value 1.04 | locus YHR094C, strain hxt1, stronger effect = lower value 1.01 | locus YHR129C, strain ARP1, stronger effect = lower value 1.02 | locus YHR142W, strain chs7, stronger effect = lower value 1.03 | locus YHR200W, strain rpn10, stronger effect = lower value 1.02 | locus YIL066C, strain RNR3, stronger effect = lower value 1.05 | locus YIL073C, strain SPO22, stronger effect = lower value 1.12 | locus YIL125W, strain kgd1, stronger effect = lower value 1 | locus YIR030C, strain dcg1, stronger effect = lower value 1.02 | locus YJL092W, strain hpr5, stronger effect = lower value 1.01 | locus YJL095W, strain BCK1 (second series), stronger effect = lower value 1.01 | locus YJL095W, strain BCK1, stronger effect = lower value 1.1 and 1 | locus YJL115W, strain asf1, stronger effect = lower value 0.999 | locus YJL129C, strain trk1, stronger effect = lower value 1.05 | locus YJL134W, strain LCB3, stronger effect = lower value 0.993 | locus YJL154C, strain vps35, stronger effect = lower value 0.996 | locus YJL164C, strain tpk1, stronger effect = lower value 1.02 | locus YJL166W, strain qcr8, stronger effect = lower value 1.01 | locus YJL168C, strain set2, stronger effect = lower value 0.997 | locus YJL187C, strain SWE1 (second series), stronger effect = lower value 1.05 | locus YJL187C, strain SWE1, stronger effect = lower value 0.998 | locus YJR043C, strain POL32, stronger effect = lower value 1.02 | locus YJR066W, strain TOR1, stronger effect = lower value 0.93 | locus YJR075W, strain HOC1, stronger effect = lower value 1.06 | locus YKL009W, strain mrt4, stronger effect = lower value 1.04 | locus YKL068W, stronger effect = lower value 0.987 | locus YKL085W, strain MDH1 (second series), stronger effect = lower value 1 | locus YKL085W, strain MDH1, stronger effect = lower value 1 | locus YKL160W, strain elf1, stronger effect = lower value 1.03 | locus YKR001C, strain vps1, stronger effect = lower value 1.03 | locus YKR026C, strain gcn3, stronger effect = lower value 1.01 | locus YKR091W, strain srl3, stronger effect = lower value 1.01 | locus YLL001W, strain dnm1, stronger effect = lower value 1.02 | locus YLL026W, stronger effect = lower value 1.01 | locus YLL041C, strain sdh2, stronger effect = lower value 0.997 | locus YLR027C, strain aat2, stronger effect = lower value 1.01 | locus YLR039C, strain RIC1, stronger effect = lower value 1.09 | locus YLR058C, strain SHM2, stronger effect = lower value 0.965 | locus YLR102C, strain apc9, stronger effect = lower value 1.01 | locus YLR113W, strain HOG1, stronger effect = lower value 1.07 | locus YLR221C, strain rsa3, stronger effect = lower value 1.03 | locus YLR258W, strain gsy2, stronger effect = lower value 1 | locus YLR262C, strain YPT6 (second series), stronger effect = lower value 1.01 | locus YLR262C, strain YPT6, stronger effect = lower value 1.14 | locus YLR268W, strain sec22, stronger effect = lower value 1.04 | locus YLR320W, strain mms22, stronger effect = lower value 1.05 | locus YLR330W, strain CHS5, stronger effect = lower value 1 | locus YLR342W, strain FKS1 (second series), stronger effect = lower value 1.01 | locus YLR342W, strain FKS1, stronger effect = lower value 1.01 | locus YLR357W, strain rsc2, stronger effect = lower value 1.02 | locus YLR370C, strain arc18, stronger effect = lower value 1 | locus YLR371W, strain rom2, stronger effect = lower value 1.01 | locus YLR384C, strain iki3, stronger effect = lower value 0.999 | locus YLR418C, strain cdc73, stronger effect = lower value 1.05 | locus YML016C, strain PPZ1, stronger effect = lower value 1.01 | locus YML032C, strain rad52, stronger effect = lower value 0.985 | locus YML120C, strain ndi1, stronger effect = lower value 1.01 | locus YML124C, strain tub3, stronger effect = lower value 1.01 | locus YMR058W, strain fet3, stronger effect = lower value 0.987 | locus YMR078C, strain ctf18, stronger effect = lower value 0.999 | locus YMR125W, strain sto1, stronger effect = lower value 1.01 | locus YMR129W, stronger effect = lower value 1 | locus YMR205C, strain PFK2, stronger effect = lower value 1.05 | locus YMR223W, strain ubp8, stronger effect = lower value 1.02 | locus YMR231W, strain pep5, stronger effect = lower value 0.989 | locus YMR263W, strain SAP30, stronger effect = lower value 1.06 | locus YMR307W, strain GAS1, stronger effect = lower value 1.08 | locus YNL067W, strain RPL9B, stronger effect = lower value 1.05 | locus YNL071W, strain lat1, stronger effect = lower value 1.01 | locus YNL183C, strain NPR1, stronger effect = lower value 0.946 | locus YNL209W, strain ssb2, stronger effect = lower value 0.992 | locus YNL233W, strain BNI4, stronger effect = lower value 1.09 | locus YNL248C, strain rpa49, stronger effect = lower value 1.01 | locus YNL250W, strain rad50, stronger effect = lower value 0.986 | locus YNL271C, strain bni1, stronger effect = lower value 1 | locus YNL298W, strain CLA4, stronger effect = lower value 1.01 | locus YNL307C, strain MCK1, stronger effect = lower value 1.03 | locus YNL322C, strain KRE1 (second series), stronger effect = lower value 1.01 | locus YNR049C, strain mso1, stronger effect = lower value 1.01 | locus YNR052C, strain pop2, stronger effect = lower value 0.992 | locus YOL012C, strain htz1 0.989 | locus YOL147C, strain pex11, stronger effect = lower value 1 | locus YOR001W, strain rrp6, stronger effect = lower value 1.02 | locus YOR061W, strain CKA2, stronger effect = lower value 1 | locus YOR069W, strain VPS5, stronger effect = lower value 1.01 | locus YOR070C, strain gyp1, stronger effect = lower value 0.998 | locus YOR080W, strain dia2, stronger effect = lower value 0.998 | locus YOR083W, strain WHI5, stronger effect = lower value 1.04 | locus YOR106W, strain vam3, stronger effect = lower value 1.03 | locus YOR136W, strain idh2, stronger effect = lower value 1.03 | locus YOR144C, strain elg1, stronger effect = lower value 1 | locus YOR184W, strain ser1, stronger effect = lower value 1.05 | locus YOR231W, strain MKK1, stronger effect = lower value 1.04 | locus YOR265W, strain rbl2, stronger effect = lower value 1.01 | locus YOR270C, strain vph1, stronger effect = lower value 1.02 | locus YOR290C, strain snf2, stronger effect = lower value 1.02 | locus YOR316C, strain cot1, stronger effect = lower value 1.01 | locus YPL051W, strain arl3, stronger effect = lower value 0.999 | locus YPL078C, strain atp4, stronger effect = lower value 1.01 | locus YPL106C, strain sse1, stronger effect = lower value 0.995 | locus YPL240C, strain hsp82, stronger effect = lower value 1 | locus YPL241C, strain CIN2, stronger effect = lower value 0.995 | locus YPL256C, strain CLN2, stronger effect = lower value 1.03 | locus YPR119W, strain clb2, stronger effect = lower value 0.999 | locus YPR141C, strain kar3, stronger effect = lower value 0.993 | locus YPR163C, strain tif3, stronger effect = lower value 1 | locus YPR167C, strain met16, stronger effect = lower value 1.01 | strain wtn01, stronger effect = lower value 1.04
